Test results: PubChem BioAssay AID1159580 (chemical genetic matrix, 2015)
Hit rate of the full screen: of about 5,500 compounds, about 2,000 (36%) were called active. Another 18% or so got no clear call; they are omitted. The list shows a part of the results. A number with no mark means an inactive call. Cut-off read from the data, not from the text of the source: active = normalized growth mostly below about 0.91 (no sharp cut-off); inconclusive = no clear call, values can overlap the other calls; inactive = mostly above about 0.92.

Assay: chemical genetic growth profiling, strain panel (AID 1159580);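 note: tested at 20 µM; growth read once vehicle control cultures reached saturation at 30 °C; 1 = growth at the plate median or of vehicle wells; lower values mean less growth of the strain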
Conditions: growth OD
[1] = S. cerevisiae deletion strains, locus YAL013W, strain DEP1, active compounds read low
[2] = S. cerevisiae deletion strains, locus YBR229C, strain ROT2, active compounds read low
[3] = S. cerevisiae deletion strains, locus YCL061C, strain MRC1, active compounds read low
[4] = S. cerevisiae deletion strains, locus YDL101C, strain DUN1, active compounds read low
[5] = S. cerevisiae deletion strains, locus YDR150W, strain NUM1, active compounds read low
[6] = S. cerevisiae deletion strains, locus YEL061C, strain CIN8, active compounds read low
[7] = S. cerevisiae deletion strains, locus YGR078C, strain PAC10, active compounds read low
[8] = S. cerevisiae deletion strains, locus YHR030C, strain SLT2, active compounds read low
[9] = S. cerevisiae deletion strains, locus YHR087W, strain rtc3, active compounds read low
[10] = S. cerevisiae deletion strains, locus YJR043C, strain POL32, active compounds read low
[11] = S. cerevisiae deletion strains, locus YJR075W, strain HOC1, active compounds read low
[12] = S. cerevisiae deletion strains, locus YKL190W, strain CNB1, active compounds read low
[13] = S. cerevisiae deletion strains, locus YLR039C, strain RIC1, active compounds read low
[14] = S. cerevisiae deletion strains, locus YLR058C, strain SHM2 (second series), active compounds read low
[15] = S. cerevisiae deletion strains, locus YLR085C, strain ARP6, active compounds read low
[16] = S. cerevisiae deletion strains, locus YLR262C, strain YPT6, active compounds read low
[17] = S. cerevisiae deletion strains, locus YML094W, strain GIM5, active compounds read low
[18] = S. cerevisiae deletion strains, locus YMR219W, strain ESC1, active compounds read low
[19] = S. cerevisiae deletion strains, locus YMR263W, strain SAP30, active compounds read low
[20] = S. cerevisiae deletion strains, locus YNL128W, strain TEP1, active compounds read low
[21] = S. cerevisiae deletion strains, locus YNL153C, strain GIM3, active compounds read low
[22] = S. cerevisiae deletion strains, locus YNL298W, strain CLA4 (second series), active compounds read low
[23] = S. cerevisiae deletion strains, locus YNL322C, strain KRE1, active compounds read low
[24] = S. cerevisiae deletion strains, locus YNR030W, strain Alg12, active compounds read low
[25] = S. cerevisiae deletion strains, locus YOL006C, strain TOP1, active compounds read low
[26] = S. cerevisiae deletion strains, locus YPL055C, strain LGE1, active compounds read low
[27] = S. cerevisiae deletion strains, locus YPL241C, strain CIN2, active compounds read low
[28] = S. cerevisiae deletion strains, locus YPR135W, strain CTF4, active compounds read low
[29] = S. cerevisiae strains, strain wild type, active compounds read low
[30] = S. cerevisiae deletion strains, locus YGR229C, strain SMI1, active compounds read low

SMILES: CC(=O)CSc1nsc(SCC(C)=O)c1C#N
- normalized growth [1]: 1.01
- normalized growth [2]: 1
- normalized growth [3]: 1.01
- normalized growth [4]: 0.974
- normalized growth (S. cerevisiae deletion strains, locus YDL134C, strain PPH21, active compounds read low): 1.01
- normalized growth [5]: 0.99
- normalized growth [6]: 1.02
- normalized growth [7]: 0.997
- normalized growth [8]: 0.992
- normalized growth [9]: 0.971
- normalized growth [10]: 1
- normalized growth [11]: 0.995
- normalized growth [12]: 1.01
- normalized growth [13]: 1.01
- normalized growth [14]: 0.992
- normalized growth [15]: 1
- normalized growth [16]: 0.962
- normalized growth [17]: 1.01
- normalized growth [18]: 0.989
- normalized growth [19]: 0.996
- normalized growth [20]: 1.01
- normalized growth [21]: 0.979
- normalized growth [22]: 0.988
- normalized growth [23]: 1.01
- normalized growth [24]: 0.986
- normalized growth [25]: 0.87
- normalized growth [26]: 0.903
- normalized growth [27]: 0.992
- normalized growth [28]: 0.918
- normalized growth [29]: 1

SMILES: COc1ccc2[nH]c(I)c(CCNC(C)=O)c2c1
- normalized growth [1]: 1.03
- normalized growth (S. cerevisiae deletion strains, locus YAL040C, strain CLN3, active compounds read low): 0.959
- normalized growth (S. cerevisiae deletion strains, locus YCL061C, strain MRC1 (second series), active compounds read low): 1.01
- normalized growth (S. cerevisiae deletion strains, locus YDR363W, strain ESC2, active compounds read low): 1.02
- normalized growth (S. cerevisiae deletion strains, locus YER002W, strain NOP16, active compounds read low): 1.01
- normalized growth [7]: 1.02
- normalized growth [30]: 0.998
- normalized growth [11]: 1.11 [resistant] (active)
- normalized growth [20]: 1.1
- normalized growth [21]: 0.997
- normalized growth (S. cerevisiae deletion strains, locus YNL175C, strain NOP13, active compounds read low): 1.01
- normalized growth (S. cerevisiae deletion strains, locus YNL197C, strain WHI3, active compounds read low): 1.01
- normalized growth (S. cerevisiae deletion strains, locus YNL224C, strain SQS1, active compounds read low): 1.02
- normalized growth [23]: 1.02
- normalized growth [26]: 1.09
- normalized growth [27]: 1.01

SMILES: CCCc1ccc(OC)cc1NC(C)=O
- normalized growth [1]: 1.01
- normalized growth [2]: 1.01
- normalized growth [3]: 1.03
- normalized growth [4]: 1
- normalized growth [5]: 0.95
- normalized growth [6]: 0.996
- normalized growth [7]: 1.02
- normalized growth [30]: 0.991
- normalized growth [8]: 1.06
- normalized growth [9]: 1
- normalized growth [10]: 1
- normalized growth [11]: 0.996
- normalized growth [12]: 0.991
- normalized growth [13]: 1.02
- normalized growth [14]: 1.02
- normalized growth [15]: 1.03
- normalized growth [16]: 0.987
- normalized growth [17]: 1.03
- normalized growth [18]: 1.01
- normalized growth [19]: 1.01
- normalized growth [21]: 1.03
- normalized growth [22]: 1.05
- normalized growth [23]: 1.01
- normalized growth [24]: 1.02
- normalized growth [25]: 1.06
- normalized growth [26]: 0.99
- normalized growth [27]: 0.999
- normalized growth [28]: 1.06
- normalized growth [29]: 0.999
